This is an account of results in article PMC10726135, “HNF4α isoforms regulate the circadian balance between carbohydrate and lipid metabolism in the liver”.

Over roughly 18,000 sequences, “log2 normalized intensity” has its median near 0.36; the highest 2% begin near 7.3. What follows is part of a selection rich in the highest values, with near analogues and random picks from the rest.

This experiment addresses T1, HNF4alpha8 (COS-7 nuclear extract) (Homo sapiens, UniProt P41235-5 1-452).
T1 sequence: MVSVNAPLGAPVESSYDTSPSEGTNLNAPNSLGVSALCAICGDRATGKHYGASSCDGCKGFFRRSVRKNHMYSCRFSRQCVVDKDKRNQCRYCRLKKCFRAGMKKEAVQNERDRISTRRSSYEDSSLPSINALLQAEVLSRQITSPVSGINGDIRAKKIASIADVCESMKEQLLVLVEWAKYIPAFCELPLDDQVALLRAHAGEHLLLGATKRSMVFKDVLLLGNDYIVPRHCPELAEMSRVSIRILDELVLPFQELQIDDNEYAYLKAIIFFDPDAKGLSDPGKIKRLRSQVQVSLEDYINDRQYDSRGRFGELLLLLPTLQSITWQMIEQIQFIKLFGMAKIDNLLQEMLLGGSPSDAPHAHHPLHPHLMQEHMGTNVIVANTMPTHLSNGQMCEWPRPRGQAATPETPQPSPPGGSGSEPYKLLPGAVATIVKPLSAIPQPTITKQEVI
Description: protein-binding microarray; COS-7 nuclear extract on double-stranded Agilent 4x180k PBM; binding buffer, salt, pH and temperature not given in the material; high values mean tight binding. The following applies: chain copies: 2; label: 3' end of strand 1 on the slide; dsDNA, one strand shown. The essentials: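 Nuclear extracts of COS-7 cells transiently transfected with a human HNF4α isoform were applied to a custom Agilent SurePrint G3 4x180k array bearing ~44,000 double-stranded ~60-nt test sequences, each in quadruplicate. The bound protein was imaged on an Agilent G2565CA scanner at 2-µm resolution. Binding signal is the normalized, background-corrected gProcessedSignal from Agilent software.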
Take “TCTGTCTGAGACCACTTAAGCCTGGAATTCGCCTAGGGAGATTAGAGTATCGGTCGA”: the binding signal came to -0.0786 log2 normalized intensity.

As for “AGCTTGCTCTCACCAGCTTCTTCTCTTTGAGCCTAGGGAGATTAGAGTATCGGTCGA”, the binding signal stood at -0.143 log2 normalized intensity.

For the sequence “TTGACCTTCGAACCCTTGCCATTTACATCAGCCTAGGGAGATTAGAGTATCGGTCGA”, the binding signal stood at 6.21 log2 normalized intensity. The result for “AGGGACTTTGATCTTCTTACCCCTTTGCTGGCCTAGGGAGATTAGAGTATCGGTCGA” reads 3.3 log2 normalized intensity; that for “CTGTGGTCATTAATTAACTTGTGTTCAGAGGCCTAGGGAGATTAGAGTATCGGTCGA”, 1.07 log2 normalized intensity. As for “CTATAGTTATCTCTGCTGATAGCATAAAGCGCCTAGGGAGATTAGAGTATCGGTCGA”, the binding signal is 0.212 log2 normalized intensity. The result for “GGTTCAAAGGTCATTTCTGCTTGCAACCAAGCCTAGGGAGATTAGAGTATCGGTCGA” reads 5.81 log2 normalized intensity.

On to “ACACCAGGCCCTCGGCATCATGCCCTTTGGGCCTAGGGAGATTAGAGTATCGGTCGA”, for which the binding signal was determined as 4.63 log2 normalized intensity.

On to “ACAAAGATCATAAATGCCTCCCCCTCTTTAGCCTAGGGAGATTAGAGTATCGGTCGA”, for which the binding signal was found to be 3.85 log2 normalized intensity.

For “CATCTTTGAGCTGGATGACCTTTGTCCTGGGCCTAGGGAGATTAGAGTATCGGTCGA”, the binding signal worked out at 9.19 log2 normalized intensity. As for “TCCTCAGGGAATTTCTAGGTTTGATCTTTGGCCTAGGGAGATTAGAGTATCGGTCGA”, the figure is 3.49 log2 normalized intensity; as for “CATAGCAAGAGTGACCTTTGCTCCAGTTCCGCCTAGGGAGATTAGAGTATCGGTCGA”, 8.19 log2 normalized intensity. The result for “ATTATGGTAGGCAGCCTCTGAGATGGACTCGCCTAGGGAGATTAGAGTATCGGTCGA” reads 3.96 log2 normalized intensity. As for “AGTGTTTCAAAGGAGTGTCTTTCTCCTTGAGCCTAGGGAGATTAGAGTATCGGTCGA”, the figure is 1.38 log2 normalized intensity. Take “TGTGAAGAGTGTGGACTTTCACCTCCACCAGCCTAGGGAGATTAGAGTATCGGTCGA”: the binding signal was 6.7 log2 normalized intensity.

Consider “CCCATCCGCAGTGGGAGAGCAAGGGTCAAGGCCTAGGGAGATTAGAGTATCGGTCGA”, for which the binding signal stood at 4.51 log2 normalized intensity. As for “GGCGCCGCTCTGAGTGACCTTTCACCCGCGGCCTAGGGAGATTAGAGTATCGGTCGA”, the figure is 7.77 log2 normalized intensity; as for “CTTTGAGATTTGCATTCATGATCTTAGATAGCCTAGGGAGATTAGAGTATCGGTCGA”, 0.242 log2 normalized intensity.

For the sequence “TATTCCTTGTCCTTGACCCTTCCTCCCATTGCCTAGGGAGATTAGAGTATCGGTCGA”, the binding signal worked out at 4.01 log2 normalized intensity. The result for “CGCATTTCTGCTTCTTCTCATTCTTGGAATGCCTAGGGAGATTAGAGTATCGGTCGA” reads 1.49 log2 normalized intensity; that for “GGTGAAGGGGTCACCTCGCTCCCCTCCTGTGCCTAGGGAGATTAGAGTATCGGTCGA”, 1.02 log2 normalized intensity.

With “TTTGAAGGTTAAAGTCCATTTTTGAGGACCGCCTAGGGAGATTAGAGTATCGGTCGA”, the binding signal came out at 6.47 log2 normalized intensity. The result for “TTCCACTGACTTGCAACCTTTGCCCTGTTGGCCTAGGGAGATTAGAGTATCGGTCGA” reads 7.2 log2 normalized intensity; that for “GTGACTACCTGGTTAAAAGGACAACCTTCGGCCTAGGGAGATTAGAGTATCGGTCGA”, -0.397 log2 normalized intensity. Take “TCTACTCCCTGTTCTTACACCTGCTCCCCTGCCTAGGGAGATTAGAGTATCGGTCGA”: the binding signal turned out to be 2.97 log2 normalized intensity. For “CTTGGCACTTAGCACAAGTGACTATTCTGGGCCTAGGGAGATTAGAGTATCGGTCGA”, the binding signal worked out at 0.0244 log2 normalized intensity. The result for “GGATCCTTGGAGGACCTTGGGTTCATTTTAGCCTAGGGAGATTAGAGTATCGGTCGA” reads 2.86 log2 normalized intensity; that for “CAAGAATGCAAAGCCCTGGCTGACCTTTAGGCCTAGGGAGATTAGAGTATCGGTCGA”, 5.88 log2 normalized intensity.

As to “TCCTTCAGCGTGAACTTTGACATGAGAGAAGCCTAGGGAGATTAGAGTATCGGTCGA”, the binding signal came out at 4.21 log2 normalized intensity. The result for “ACAGCGTTTTCCCATTCATGACATTGATTTGCCTAGGGAGATTAGAGTATCGGTCGA” reads 1.47 log2 normalized intensity; that for “GGATGCCCTTTGACCTCTGCTTCCTGCTACGCCTAGGGAGATTAGAGTATCGGTCGA”, 6.5 log2 normalized intensity. As for “CCTCCTGCTTAGCGGCCTTCCCCTTTTTCTGCCTAGGGAGATTAGAGTATCGGTCGA”, the figure is 1.99 log2 normalized intensity.

Regarding “ATTCCCTTTCTCCTCCCCTCCCCTCCCCCCGCCTAGGGAGATTAGAGTATCGGTCGA”, the binding signal was 6.78 log2 normalized intensity.

For “TAAGCTACTGAAAATGACCTTTGTTCCCTGGCCTAGGGAGATTAGAGTATCGGTCGA”, the binding signal was 9.03 log2 normalized intensity.

With “GCAATGTGGACTTTGTCCTGTGGGCTGTAAGCCTAGGGAGATTAGAGTATCGGTCGA”, the binding signal turned out to be 8.03 log2 normalized intensity. As for “TTATCATGTGGTATTAACATGTAAATATGAGCCTAGGGAGATTAGAGTATCGGTCGA”, the figure is 1.36 log2 normalized intensity. Consider “GCACTGATAAGCGTATTTCAACCTTTGATCGCCTAGGGAGATTAGAGTATCGGTCGA”, for which the binding signal was 8.45 log2 normalized intensity. As for “TCTTTACACCATTGCAAGGATTCCAAATTTGCCTAGGGAGATTAGAGTATCGGTCGA”, the figure is 0.0367 log2 normalized intensity. The result for “AGTGGAATGTGCCCTTTGACCTCTCTCTCCGCCTAGGGAGATTAGAGTATCGGTCGA” reads 8.33 log2 normalized intensity; that for “CTTTCCTGGTGCCTCCTTATCTCCCCAACTGCCTAGGGAGATTAGAGTATCGGTCGA”, 3.48 log2 normalized intensity. The result for “TACCCCTGTGGTTGACCTTTAGTCTCTAGCGCCTAGGGAGATTAGAGTATCGGTCGA” reads 7.47 log2 normalized intensity; that for “ATTGCCGACCTCATGAGTAGAGAGCAATCAGCCTAGGGAGATTAGAGTATCGGTCGA”, -0.943 log2 normalized intensity.

For the sequence “TTGATCCAGGATCCTTCTTGACCAGGCAAGGCCTAGGGAGATTAGAGTATCGGTCGA”, the binding signal is 0.747 log2 normalized intensity.
